Results reported in PubChem BioAssay AID525 (The Scripps Research Institute Molecular Screening Center, 2006).
The campaign covered roughly 65,000 compounds. About 360 (0.55%) were called active. The sample holds actives, similar compounds and a random draw of the others, so the mix is not that of the screen.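 The calls were made as follows: active = inhibition above the mean inhibition of all tested compounds plus 3 SD (cut at about 48% in these data); inactive = the rest.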

Target: Steroidogenic factor 1 (Homo sapiens) (UniProt Q13285)
Test: inhibitors of human SF-1, primary screen, cell-based, CHO-K1, Gal4-SF-1 LBD, luciferase luminescence (AID 525);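 also: 0% = SF-1 transfected cells with DMSO and 100% = mock-transfected cells lacking SF-1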
Conditions: CHO-K1 Gal4-SF-1 LBD luciferase reporter; at 10 µM; active compounds read high

Sequence of Steroidogenic factor 1 (Homo sapiens) (Q13285 whole entry, looked up, the tested form may be a part): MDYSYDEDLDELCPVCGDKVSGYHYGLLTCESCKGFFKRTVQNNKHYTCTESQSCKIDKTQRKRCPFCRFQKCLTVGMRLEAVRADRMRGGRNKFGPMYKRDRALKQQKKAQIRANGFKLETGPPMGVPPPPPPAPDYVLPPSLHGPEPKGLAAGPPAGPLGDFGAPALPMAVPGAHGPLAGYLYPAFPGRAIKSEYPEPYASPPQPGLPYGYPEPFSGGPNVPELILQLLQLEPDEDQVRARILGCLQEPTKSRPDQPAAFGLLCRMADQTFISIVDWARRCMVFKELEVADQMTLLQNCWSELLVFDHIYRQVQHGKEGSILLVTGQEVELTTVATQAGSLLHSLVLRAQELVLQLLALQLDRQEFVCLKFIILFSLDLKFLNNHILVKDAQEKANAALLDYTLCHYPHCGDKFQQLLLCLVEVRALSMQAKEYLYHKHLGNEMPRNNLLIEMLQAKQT

| SMILES | inhibition |
| --- | --- |
| Cn1c(NC(=O)c2ccco2)c(-c2ccccc2Cl)c(=O)c2ccccc21 | -7.6% (inactive) |
| C=CCn1c(=O)c2ccccc2n2c(SCC(=O)N3CCCc4ccccc43)nnc12 | 8.4% (inactive) |
| Cc1ccc(N2C(=O)c3ccccc3C2(O)c2ncc[nH]2)cc1 (configuration not stated) | -6.1% (inactive) |
| COc1ccccc1-c1cc(C(=O)N2CCCCC2)no1 | -82.1% (inactive) |
| Clc1ccc(Cc2nnc(-c3cccs3)o2)cc1 | -59.5% (inactive) |
| CCOC(=O)C1=C(C)N=c2s/c(=C\C(=O)OC)c(=O)n2C1c1ccc(OC)cc1 (configuration not stated) | -6.9% (inactive) |
| COc1ccc(C(CC(=O)O)NC(=O)Cc2ccccc2)cc1 (configuration not stated) | 10.8% (inactive) |
| COc1ccc2c(c1)CCc1c(C(=O)N3CCCC3)noc1-2 | -55.3% (inactive) |
| O=C(CN1C(=O)COc2ccccc21)Nc1ccc(F)cc1 | 8.5% (inactive) |
| CCN(c1ccccc1)S(=O)(=O)c1ccc(N)cc1 | -8.5% (inactive) |
| O=C(c1cccc(C(=O)N2CCc3ccccc32)n1)N1CCc2ccccc21 | 0.9% (inactive) |
| COc1ccc(OC)c(CNC(=O)C2CCCN(c3nc4ccccc4o3)C2)c1 (configuration not stated) | 9.1% (inactive) |
| COCc1[nH]nc2c1C(C1C=CCCC1)C(C#N)=C(N)O2 (configuration not stated) | -8% (inactive) |
| O=C(NCc1ccccc1)C1C(=O)N(Cc2ccccc2)C(=O)C1C1(O)CCCC1 (configuration not stated) | 4.4% (inactive) |
| O=C(COc1ncnc2ccccc12)NC(=O)NCc1ccccc1 | 2.4% (inactive) |
| Brc1cccc(-c2nnc3n2CCC3)c1 | 3.8% (inactive) |
| O=S(=O)(c1cccs1)N1CCc2ccccc2C1 | 12.2% (inactive) |
| CC(C)OCCCNc1ncnc2c1[nH]c1ccc(F)cc12 | 84.1% (active) |
| Cc1nnc(SCC(=O)NCc2cccs2)[nH]c1=O | 13.6% (inactive) |
| c1ccc(CSc2nnc(-c3ccco3)n2Cc2ccccc2)cc1 | -76% (inactive) |
| CCCCOC(=O)c1[nH]c(C)c(C(=O)OC)c1C | -77.7% (inactive) |

| SMILES | inhibition |
| --- | --- |
| Cc1ccsc1C(=O)OCC(=O)c1cc(C)n(CC2CCCO2)c1C (configuration not stated) | 80.5% (active) |
| CCc1nnc(NC(=O)c2cccs2)s1 | -50% (inactive) |
| O=C(CCS(=O)(=O)c1ccccc1)Nc1nc2c(s1)CCCC2 | -3.7% (inactive) |
| O=C(c1cccc(C(=O)N2CCN(c3ccc(F)cc3)CC2)c1)N1CCN(c2ccc(F)cc2)CC1 | 6.4% (inactive) |
| CC(=O)c1c(N2CCOCC2)nc(=S)n(Cc2ccccc2)c1C | 4.9% (inactive) |
| CC(=O)c1cc(C#N)c(SCC(=O)C(C)(C)C)nc1C | -57.1% (inactive) |
| COc1cc2cc(CN(CCN3CCCC3)C(=O)Nc3ccccc3Cl)c(=O)[nH]c2cc1OC | 8.5% (inactive) |
| Cc1ccc(Cc2nc(-c3cccc(C)c3)no2)cc1 | -53.9% (inactive) |
| CCCCOc1ccc(-c2nnc(-c3ccco3)o2)cc1 | -23.7% (inactive) |
| Cc1cccc(-c2noc(-c3ccc(F)cc3)n2)c1 | -77.6% (inactive) |
| O=C(O)C1CCCN(S(=O)(=O)c2cccc3cccnc23)C1 (configuration not stated) | -5.7% (inactive) |
| Fc1cc(F)c2nc(N3CCOCC3)sc2c1 | -52.6% (inactive) |
| Cc1ccc(-n2c(SCC(=O)Nc3ccc4c(c3)OCO4)nnc2-c2ccoc2C)cc1 | 1% (inactive) |
| O=C1CCC(Cc2ccccc2)N1 (configuration not stated) | 7.6% (inactive) |
| Clc1cccc(Cl)c1Cn1nnc(-c2cccs2)n1 | -50.8% (inactive) |
| CCOC(=O)c1c(C(C#N)C#N)cc(C)nc1C | -2.3% (inactive) |
| COc1ccc(CCNC(=O)CN2CCC(n3nnc4cc(F)ccc43)CC2)cc1OC | -4.4% (inactive) |
| COc1cccc2sc(Nc3nc(C)c(C(C)=O)s3)nc12 | -109% (inactive) |
| COc1cccc(-c2nc3n(n2)C(c2ccccc2Cl)C(C(N)=O)=C(C)N3)c1 (configuration not stated) | 17.2% (inactive) |
| Cc1nnc(SCC(=O)N(C(C)C)C(C)C)nc1C | 3.3% (inactive) |
| Cc1cc(NC(=O)CCC(=O)N(c2ccccc2)C(C(=O)NC2CCCC2)c2ccncc2)no1 (configuration not stated) | -9.4% (inactive) |

| SMILES | inhibition |
| --- | --- |
| C/C(=C\c1ccco1)C1Nc2cccc3cccc(c23)N1 | 1.5% (inactive) |
| COc1ccc(N2CCN(C(=O)CSc3ncnc4c3cnn4-c3ccc(OC)cc3)CC2)cc1 | -9% (inactive) |
| Fc1ccc2[nH]c3c(N4CCSCC4)ncnc3c2c1 | 58.1% (active) |
| CCOC(=O)C1=C(C)NC(C)=C(C(=O)OCC)C1c1ccccn1 | 6.7% (inactive) |
| COc1ccccc1Oc1ccc(S(=O)(=O)Nc2cccnc2)cc1 | 13.8% (inactive) |
| O=C(Oc1ccc(-c2nc(-c3ccccn3)no2)cc1)c1ccccc1 | 49.6% (active) |
| N#CCCN1CCN(S(=O)(=O)c2ccc(S(=O)(=O)N3CCCC3)cc2)CC1 | 18% (inactive) |
| CCc1ccc2oc(-c3ccc(N)cc3)nc2c1 | 50.8% (active) |
| Fc1ccc2nc(Nc3nc4c(s3)CCCC4)sc2c1 | -90% (inactive) |
| COc1ccc(OCc2ccc(-c3nc4ccccc4c(=O)n3N)o2)cc1 | -59% (inactive) |
| O=C(NCCc1ccc(Cl)cc1)C1CC(=O)N(C2CCCCC2)C1 (configuration not stated) | -13.3% (inactive) |
| CCOc1ccccc1-n1c(SCC(=O)NCc2ccco2)nnc1-c1ccncc1 | 6.1% (inactive) |
| CSCC[C@H](NC(=O)NCCc1ccc(F)cc1)C(=O)O | -3.2% (inactive) |
| CC1=C(C(=O)OCc2ccccc2)C(c2ccco2)n2ncnc2N1 (configuration not stated) | 14.7% (inactive) |
| CCC(C(=O)NC1CCCC1)N(C(=O)c1snc(C(N)=O)c1N)c1ccc2c(c1)OCCO2 (configuration not stated) | -2.2% (inactive) |
| O=C(Nc1ccc(Cl)cc1)c1ccsn1 | -73.5% (inactive) |
| O=C(NCc1ccco1)c1cc2sccc2n1Cc1ccc(F)cc1 | 11% (inactive) |
| O=C(Nc1ccccc1C(F)(F)F)c1cc(-c2ccc(O)cc2)on1 | -64.4% (inactive) |
| CC12CN(Cc3ccccc3)CC(C)(CN(Cc3ccccc3)C1)C2=NO | 25.5% (inactive) |
| Cc1cccc(NC(=O)c2ccc3ccccc3n2)n1 | -98.6% (inactive) |
